Experimental data published in the supplement of paper PMC9694430.

Columns and labels:
Test in all cases: thermal shift delta Tm vs DMSO control; higher = stronger stabilization (binding)
Settings in all cases: 12.5 µM; protein concentration 2 µM
[1] = test system: LOC_OS04G57630-cb004
Summary of the method: (§1)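 Heating from 25°C to 95°C at 0.05°C/s, fluorescence was recorded for 19.5 μl wells of 2 μM E. coli-expressed, purified rice kinase domain in 100 mM potassium phosphate pH 7.5, 150 mM NaCl, 10% glycerol and 5 × SYPRO Orange with compound in DMSO. Boltzmann fits gave melting temperatures for this differential scanning fluorimetry assay. The shift reported is the mean of three replicates against the DMSO-only protein.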

[2] = test system: LOC_OS05G07850-cb002
Summary of the method: as §1

[3] = test system: LOC_OS05G16824-cb004
Summary of the method: as §1

[4] = test system: LOC_OS05G28520-cb001
Summary of the method: as §1

[5] = test system: LOC_OS05G30820-cb001
Summary of the method: as §1

[6] = test system: LOC_OS05G43570-cb004
Summary of the method: as §1

[7] = test system: LOC_OS06G16330-cb003
Summary of the method: as §1

[8] = test system: T1, LOC_OS06G22820-cb001
T1 sequence (whole entry): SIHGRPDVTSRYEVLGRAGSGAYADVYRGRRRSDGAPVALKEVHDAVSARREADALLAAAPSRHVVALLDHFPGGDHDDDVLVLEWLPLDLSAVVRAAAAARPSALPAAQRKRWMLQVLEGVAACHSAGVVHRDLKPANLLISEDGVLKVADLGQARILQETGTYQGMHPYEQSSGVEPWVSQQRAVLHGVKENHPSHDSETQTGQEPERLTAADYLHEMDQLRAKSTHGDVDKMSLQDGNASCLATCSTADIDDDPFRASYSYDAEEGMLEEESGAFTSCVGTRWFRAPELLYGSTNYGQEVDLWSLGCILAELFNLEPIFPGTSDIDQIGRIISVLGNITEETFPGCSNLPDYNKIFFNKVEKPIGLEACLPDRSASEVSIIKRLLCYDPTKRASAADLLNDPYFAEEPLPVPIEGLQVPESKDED
Summary of the method: as §1

[9] = test system: LOC_OS07G06570-cb004
Summary of the method: as §1

[10] = test system: LOC_OS07G07230-cb001
Summary of the method: as §1
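Further: purified Escherichia coli-expressed rice kinase domain construct.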

LOC_OS06G16330-cb003, sequence (as listed by the source): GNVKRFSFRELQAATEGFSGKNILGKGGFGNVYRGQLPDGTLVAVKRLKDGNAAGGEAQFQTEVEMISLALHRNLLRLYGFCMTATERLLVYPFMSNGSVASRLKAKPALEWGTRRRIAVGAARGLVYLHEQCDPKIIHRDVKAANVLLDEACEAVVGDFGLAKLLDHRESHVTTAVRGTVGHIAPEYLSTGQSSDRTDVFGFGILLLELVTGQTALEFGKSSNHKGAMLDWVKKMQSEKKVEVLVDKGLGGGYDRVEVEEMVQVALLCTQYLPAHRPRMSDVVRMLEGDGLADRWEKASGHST

Row | Compound | thermal shift delta Tm [1] [°C] | thermal shift delta Tm [2] [°C] | thermal shift delta Tm [3] [°C] | thermal shift delta Tm [4] [°C] | thermal shift delta Tm [5] [°C] | thermal shift delta Tm [6] [°C] | thermal shift delta Tm [7] [°C] | thermal shift delta Tm [8] [°C] | thermal shift delta Tm [9] [°C] | thermal shift delta Tm [10] [°C]
1 | O=C(/C=C/c1ccc2ccccc2n1)c1ccncc1 | 3.08 | 9.31 | 4.2 | 0.46 | 0.47 | 0.37 | 1.41 | 0.76 | 0.69 | 0.31
2 | COc1cc(OC)cc(N(CCNC(C)C)c2ccc3ncc(-c4cnn(C)c4)nc3c2)c1 | 0.11 | 3.45 | -0.05 | 0 | 0.18 | 0.08 | 0.79 | 0.32 | 1.94 | 0.52
3 | CC(C)S(=O)(=O)c1ccc2nccc(Nc3ccc4scnc4c3)c2c1 | 2.51 | 3.36 | 4.91 | 0.25 | -0.04 | 0.38 | 2.09 | 0.32 | 1.62 | 0.17
4 | CO[C@H]1CC[C@H](N2C(=O)CNc3ncc(-c4ccc(C(C)(C)O)nc4)nc32)CC1 | -0.07 | 0.66 | -2.4 | 0.49 | 0.29 | 0.48 | -0.57 | 0.55 | 0.79 | 0.66
5 | CC1=C(C(=O)Nc2cc3cn[nH]c3cc2F)C(c2ccc(C(F)(F)F)cc2)CC(=O)N1 (stereo not given) | -0.15 | 0.48 | -6.69 | -0.3 | 0.33 | 1.08 | -0.13 | 0.24 | 0.71 | 0.37
6 | COc1nccnc1NS(=O)(=O)c1ccc(NC(=O)/C=C/c2ccc([N+](=O)[O-])s2)cc1 [Necrosulfonamide] | -0.33 | -1.15 | -2.3 | -0.14 | 0.41 | 0.39 | -0.03 | 0.79 | 0.22 | 0.63
7 | NC(=O)c1cnc(N[C@@H]2CCCC[C@@H]2N)nc1Nc1cccc(-n2nccn2)c1 | 0.91 | 6.88 | 6.77 | -0.14 | 2.09 | 0.39 | 5.31 | 0.77 | 1.27 | 0.71
8 | Cc1cc(Nc2nc(N[C@@H](C)c3ncc(F)cn3)ncc2Cl)[nH]n1 | 0.37 | 10.9 | 8.64 | 0.22 | 1.6 | 0.91 | 7.15 | 0.49 | 0.97 | 0.17
9 | OCCn1cc(-c2cnc3nnn(Cc4ccc5ncccc5c4)c3n2)cn1 | -0.21 | 0.33 | -2.44 | 0.66 | 0.46 | 0.28 | -0.29 | 0.46 | 0.2 | 0.97
10 | O=C(Nc1nccs1)C(c1cc(F)ccc1O)N1Cc2ccccc2C1=O (stereo not given) | 0 | -0.08 | -0.86 | 0.12 | 0.61 | -0.04 | -0.29 | 0.38 | 1.35 | 0.63
11 | C[C@@H]1COC(Nc2ccc3ncnc(Nc4ccc(OCc5nccs5)c(Cl)c4)c3c2)=N1 [Varlitinib] | 1.38 | 3.96 | -3.4 | 0.54 | 0.94 | 0.53 | 1.46 | 0.8 | 0.43 | 0.26
12 | CN(C)C/C=C/C(=O)Nc1cc2c(Nc3ccc(F)c(Cl)c3)ncnc2cc1O[C@H]1CCOC1 [Afatinib (BIBW2992)] | -0.38 | 7.09 | 0.09 | 0.25 | 0.35 | 0.5 | 1 | 0.48 | 0.78 | 0.57
13 | COc1cc2ncnc(Nc3ccc(O)c(Br)c3)c2cc1OC | 0.28 | 12 | -0.59 | 0.86 | 0.54 | 0.23 | 5.86 | 0.8 | 1.76 | 0.01
14 | Cn1cnc(N)c2ncnc1-2 [3-Methyladenine (3-MA)] | -0.01 | 0.75 | -3.2 | 0.15 | 0.64 | 0.46 | -0.06 | 0.64 | 0.43 | 0.03
15 | O=C(O)[C@]1(Cc2cccc(Nc3nccs3)n2)CC[C@@H](Oc2cccc(Cl)c2F)CC1 | 1.26 | 13 | 2.5 | 0.88 | 4.08 | 0.24 | 20.6 | 0.38 | 0.16 | -1.36
16 | C=CC(=O)N1CCC(Oc2cc3c(Nc4ccc(Cl)c(Cl)c4F)ncnc3cc2OC)CC1 [Poziotinib (HM781-36B)] | 0.32 | 4.97 | -0.85 | 0.58 | 0.44 | 0.15 | 8.31 | 0.44 | 0.72 | 0.28
17 | O=c1cc(N2CCOCC2)oc2c(-c3ccccc3)cccc12 | 0.2 | 1.02 | 0.85 | 0.91 | 0.41 | 0.98 | 0.37 | 1.05 | 0.89 | -0.39
18 | Cc1cc(F)c(Nc2ncnc3cc(OCc4ccccc4)ccc23)cc1O | -0.1 | 1.29 | -1.22 | 1.19 | 0.76 | 1.17 | -0.11 | 1.28 | 2.49 | 0.37
19 | CNC(=O)Nc1ccc(-c2nc(N3CC4CCC(C3)O4)c3cnn(C4CCC5(CC4)OCCO5)c3n2)cc1 | 0.62 | 0.66 | -1.09 | 0.58 | 0.69 | 0.65 | -0.11 | 0.61 | 0.67 | 0.15
